The values that follow come from PubChem BioAssay (NCATS).

Structures are written as SMILES. Results filed as inconclusive are left out. Entries that show only a call come without a potency. The source made the active and inactive calls. Unless noted, calls follow the shape of the dose curve; as a rule, active = well fitted curve in the direction sought with a large enough effect; inconclusive = small, poorly fitted or top-dose-only effect, or another doubt; inactive = no such curve, though single readings can be large; an effect the other way counts as inactive or inconclusive.

Chain of Ferritin light chain (Equus caballus) (P02791 2-175 limits assumed): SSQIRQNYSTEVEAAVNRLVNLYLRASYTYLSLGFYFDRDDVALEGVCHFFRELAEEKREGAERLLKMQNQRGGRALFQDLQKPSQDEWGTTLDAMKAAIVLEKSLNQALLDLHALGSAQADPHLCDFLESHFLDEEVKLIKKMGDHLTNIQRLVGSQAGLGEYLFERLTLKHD

System in the first assay: not listed separately
In words: qHTS for differential inhibitors of proliferation of Plasmodium falciparum line GB4 (AID 1816).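 Also: parasite growth measured after 72 h incubation.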 Also: potency is read from the fitted curve at half-maximal effect. The following applies: Potency: Plasmodium falciparum GB4 proliferation inhibition; series mostly up to 28.7 µM.
For `COc1ccc(Cl)cc1C(=O)NCCc1ccc(S(=O)(=O)NC(=O)NC2CCCCC2)cc1`, the Potency entry was “inactive”.

In the case of `Cc1cc(N)c2ccccc2[n+]1CCCCCCCCCC[n+]1c(C)cc(N)c2ccccc21`, the Potency is 0.251 µM (active).

Take `CN(C)CCOC(C)(c1ccccc1)c1ccccn1` (stereo unspecified): the Potency was 6.31 µM (active).

As for `CC(C)C(=O)c1c(C(C)C)nn2ccccc12`, the Potency result is “inactive”.

Turning to `CC1=C(CC(=O)O)c2cc(F)ccc2/C1=C\c1ccc(S(C)(=O)=O)cc1`, the Potency entry is “inactive”.

System in a further assay: not listed separately
In words: qHTS for differential inhibitors of proliferation of Plasmodium falciparum line 3D7 (AID 1876). Also: potency is read from the fitted curve at half-maximal effect. The following applies: P. falciparum 3D7 proliferation inhibition; series mostly up to 28.7 µM.
Take `O=C1N=C(O)CN1/N=C/c1ccc(-c2ccc([N+](=O)[O-])cc2)o1`: the Potency was 11.2 µM (active).

On to `COc1ccc(Cl)cc1C(=O)NCCc1ccc(S(=O)(=O)NC(=O)NC2CCCCC2)cc1`, for which the Potency entry was “inactive”.

As to `Cc1cc(N)c2ccccc2[n+]1CCCCCCCCCC[n+]1c(C)cc(N)c2ccccc21`, the Potency was 0.0501 µM (active).

Consider `CCCCCCCCCCCCCCCC(=O)NCCO`, for which the Potency is 12.6 µM (active).

For `CC1=C(/C=C/C(C)=C/C=C/C(C)=C/C(=O)O)C(C)(C)CCC1`, the Potency result is “inactive”.

Take `CC1=C(CC(=O)O)c2cc(F)ccc2/C1=C\c1ccc(S(C)(=O)=O)cc1`: the Potency entry was “inactive”.

System in the next assay: not listed separately
In words: qHTS for differential inhibitors of proliferation of Plasmodium falciparum line D10 (AID 1877).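 Also: parasites grown with compound for 72 h before DNA staining.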 Also: potency is read from the fitted curve at half-maximal effect. The settings on record: series mostly up to 28.7 µM.
Regarding `COc1ccc(Cl)cc1C(=O)NCCc1ccc(S(=O)(=O)NC(=O)NC2CCCCC2)cc1`, the Potency result is “inactive”.

As for `Cc1cc(N)c2ccccc2[n+]1CCCCCCCCCC[n+]1c(C)cc(N)c2ccccc21`, the Potency was 0.112 µM (active).

With `CCCCCCCCCCCCCCCC(=O)NCCO`, the Potency entry is “inactive”.

On to `CC(C)C(=O)c1c(C(C)C)nn2ccccc12`, for which the Potency entry is “inactive”.

As to `CC1=C(/C=C/C(C)=C/C=C/C(C)=C/C(=O)O)C(C)(C)CCC1`, the Potency entry was “inactive”.

On to `CC1=C(CC(=O)O)c2cc(F)ccc2/C1=C\c1ccc(S(C)(=O)=O)cc1`, for which the Potency entry was “inactive”.

On to `NC(=O)c1ncn([C@@H]2O[C@H](CO)[C@@H](O)[C@H]2O)n1`, for which the Potency entry was “inactive”.

System in another assay: not listed separately
Description: qHTS for differential inhibitors of proliferation of Plasmodium falciparum line Dd2 (AID 1882). Also: nearly all actives have a fitted effect of over 65% in size. Also: potency is read from the fitted curve at half-maximal effect. The following applies: Potency: Plasmodium falciparum Dd2 proliferation inhibition; series mostly up to 28.7 µM. The gist of the method:
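SYBR Green DNA fluorescence (ex 485, em 535 nm) after overnight lysis quantifies parasite growth; compound exposure lasted 72 h at 37 C on infected red cells at 2.5% hematocrit, 0.3% parasitemia (final). Artemisinin 0.29 uM and vehicle wells define normalization.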
Consider `CCCn1cnc2c1c(=O)n(CCCCC(C)=O)c(=O)n2C`, for which the Potency entry was “inactive”.

For the compound `O=C1N=C(O)CN1/N=C/c1ccc(-c2ccc([N+](=O)[O-])cc2)o1`, the Potency result was “inactive”.

Turning to `COc1ccc(Cl)cc1C(=O)NCCc1ccc(S(=O)(=O)NC(=O)NC2CCCCC2)cc1`, the Potency result was “inactive”.

In the case of `Cc1cc(N)c2ccccc2[n+]1CCCCCCCCCC[n+]1c(C)cc(N)c2ccccc21`, the Potency is 2.24 µM (active).

As to `COC(=O)C1=C(C)NC(C)=C(C(=O)OC)C1c1ccccc1[N+](=O)[O-]`, the Potency result is “inactive”.

For the compound `CNCC(O)c1ccc(O)c(O)c1` (stereo unspecified), the Potency entry was “inactive”.

Consider `CN(C)CCOC(C)(c1ccccc1)c1ccccn1` (stereo unspecified), for which the Potency is 10 µM (active).

For `CCCCCCCCCCCCCCCC(=O)NCCO`, the Potency entry was “inactive”.

As to `CC(C)C(=O)c1c(C(C)C)nn2ccccc12`, the Potency result is “inactive”.

With `CC1=C(CC(=O)O)c2cc(F)ccc2/C1=C\c1ccc(S(C)(=O)=O)cc1`, the Potency entry was “inactive”.

For the compound `NC(=O)c1ncn([C@@H]2O[C@H](CO)[C@@H](O)[C@H]2O)n1`, the Potency result is “inactive”.

System in the next assay: not listed separately
Description: qHTS for differential inhibitors of proliferation of Plasmodium falciparum line W2 (AID 1883).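 Also: potency is read from the fitted curve at half-maximal effect; parasites grown with compound for 72 h before lysis and staining.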 The settings on record: Potency: Plasmodium falciparum W2 proliferation inhibition; series mostly up to 28.7 µM.
Regarding `CCCn1cnc2c1c(=O)n(CCCCC(C)=O)c(=O)n2C`, the Potency is 12.6 µM (active).

In the case of `O=C1N=C(O)CN1/N=C/c1ccc(-c2ccc([N+](=O)[O-])cc2)o1`, the Potency was 7.08 µM (active).

For `CNCC(O)c1ccc(O)c(O)c1` (stereo unspecified), the Potency was 14.1 µM (active).

For the compound `CN(C)CCOC(C)(c1ccccc1)c1ccccn1` (stereo unspecified), the Potency is 3.55 µM (active).

Take `CCCCCCCCCCCCCCCC(=O)NCCO`: the Potency was 3.16 µM (active).

With `CC1=C(/C=C/C(C)=C/C=C/C(C)=C/C(=O)O)C(C)(C)CCC1`, the Potency was 14.1 µM (active).

For the compound `C[C@]12CC[C@@H]3c4ccc(O)cc4CC[C@H]3[C@@H]1CCC2=O`, the Potency is 11.2 µM (active).

System in the next assay: not listed separately
Description: qHTS for differential inhibitors of proliferation of Plasmodium falciparum line HB3 (AID 1886).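 Also: parasites grown with compound for 72 h before SYBR Green readout.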 Also: potency is read from the fitted curve at half-maximal effect. The settings on record: Potency: Plasmodium falciparum HB3 proliferation inhibition; series mostly up to 28.7 µM.
Consider `COc1ccc(Cl)cc1C(=O)NCCc1ccc(S(=O)(=O)NC(=O)NC2CCCCC2)cc1`, for which the Potency entry was “inactive”.

`Cc1cc(N)c2ccccc2[n+]1CCCCCCCCCC[n+]1c(C)cc(N)c2ccccc21`: the Potency was 0.126 µM (active).

For the compound `CN(C)CCOC(C)(c1ccccc1)c1ccccn1` (stereo unspecified), the Potency result was “inactive”.

With `NC(=O)c1ncn([C@@H]2O[C@H](CO)[C@@H](O)[C@H]2O)n1`, the Potency entry was “inactive”.

System in a further assay: not listed separately
Description: qHTS Assay for Identification of Small Molecule Inducers of Hypoxia Response (AID 2120; active = well fitted curve in the direction sought with a large enough effect in the signal ratio, with a control signal flat, not every such curve was filed as active; the % refers to the signal ratio). The following applies: hypoxia response reporter cells, beta-lactamase ratio readout; series mostly up to 104 µM. The gist of the method: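 Reporter induction read as the CCF4 blue/green (460nm/530nm) emission ratio after 2.5 h dye loading at room temperature. ME-180 HRE-beta-lactamase cells received titrated compounds for 17 h at 37 degrees Celsius; AC50 values derived.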
For `Oc1cccc(O)c1`, the result was inactive.

Take `NCCNCCNCCN`: the result was inactive.

Consider `[Cl][In]([Cl])[Cl]`, for which the outcome was inactive.

For the compound `NCCNCCNCCNCCN`, the outcome was inactive.

With `CC12CCC(CC1)C(C)(C)O2`, the outcome was inactive.

On to `O=C1c2c(O)cccc2Cc2cccc(O)c21`, for which the result was inactive.

Take `C[C@]12C[C@H](O)[C@H]3[C@@H](CCC4=CC(=O)CC[C@@]43C)[C@@H]1CC[C@@H]2C(=O)CO`: the outcome was inactive.

As to `COc1ccccc1O`, the outcome was inactive.

With `CCCCCCCCCCCCOS(=O)(=O)O`, the outcome was inactive.

For `Cc1cc(CC(=O)O)n(C)c1C(=O)c1ccc(Cl)cc1`, the result was inactive.

On to `O=C1O[C@H]([C@@H](O)CO)C(O)=C1O`, for which the result was inactive.

As to `CC1(C)[C@@H]2CC[C@@]1(C)C(=O)C2`, the outcome was inactive.

Another assay addresses Ferritin light chain (Equus caballus) (UniProt P02791). In words: qHTS Validation Assay for Identification of Novel General Anesthetics (AID 2323). The following applies: horse apoferritin, anesthetic-site fluorescent probe displacement; series mostly up to 76.9 µM. The procedure, abridged:
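Competitive displacement of the profluorescent anesthetic 1-AMA (50% saturated, PBS) from 10 uM apoferritin, 10 min, room temperature. Activity is normalized 380/535 nm fluorescence; concentration-response fitted with a four-parameter Hill equation.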
`CCCn1cnc2c1c(=O)n(CCCCC(C)=O)c(=O)n2C`: the compound was classed as inactive.

`COc1ccc(Cl)cc1C(=O)NCCc1ccc(S(=O)(=O)NC(=O)NC2CCCCC2)cc1`: the compound was called inactive.

`Cc1cc(N)c2ccccc2[n+]1CCCCCCCCCC[n+]1c(C)cc(N)c2ccccc21`: the call was inactive.

On to `COC(=O)C1=C(C)NC(C)=C(C(=O)OC)C1c1ccccc1[N+](=O)[O-]`, for which the compound was classed as inactive.

Consider `CNCC(O)c1ccc(O)c(O)c1` (stereo unspecified), for which the compound was classed as inactive.

For the compound `CN(C)CCOC(C)(c1ccccc1)c1ccccn1` (stereo unspecified), the call was inactive.

With `CCCCCCCCCCCCCCCC(=O)NCCO`, the call was inactive.

As to `CC(C)C(=O)c1c(C(C)C)nn2ccccc12`, the compound was called inactive.

Turning to `CNC(=O)Oc1ccc2c(c1)[C@]1(C)CCN(C)[C@@H]1N2C`, the call was inactive.

In the case of `CN(C)CCC=C1c2ccccc2CCc2ccccc21`, the compound was classed as inactive.

`CC1=C(CC(=O)O)c2cc(F)ccc2/C1=C\c1ccc(S(C)(=O)=O)cc1`: the outcome was inactive.

Consider `C[C@]12CC[C@@H]3c4ccc(O)cc4CC[C@H]3[C@@H]1CCC2=O`, for which the compound was classed as inactive.

As to `CN(C)CCCN1c2ccccc2CCc2ccccc21`, the compound was classed as inactive.

As for `NC(=O)c1ncn([C@@H]2O[C@H](CO)[C@@H](O)[C@H]2O)n1`, the compound was called inactive.
